Assay [1] can be described thus: qHTS assay to identify aromatase inhibitors - cell viability counter screen (AID 743084).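 Also: cells stimulated with testosterone during compound exposure; nearly all actives have a fitted effect of over 55% in size.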 Also: potency is read from the fitted curve at half-maximal effect.
The target of assay [2] is Aryl hydrocarbon receptor (Homo sapiens) (UniProt P35869). Description: qHTS assay to identify small molecule that activate the aryl hydrocarbon receptor (AhR) signaling pathway (AID 743085). Also: nearly all actives have a fitted effect of over 15% in size. Also: potency is read from the fitted curve at half-maximal effect.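 As to activation: HG2L7.5c1 human HepG2 liver cells with stably integrated DRE-driven firefly reporter; series mostly up to about 70 µM.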 A digest of the protocol: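 Luminescence (ONE-Glo) from a dioxin-responsive-element luciferase reporter in HG2L7.5c1 HepG2 cells after 24 hr compound exposure at 37C; viability measured by CellTiter-Fluor fluorescence beforehand.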
Chain of Aryl hydrocarbon receptor (Homo sapiens) (P35869 whole entry, looked up): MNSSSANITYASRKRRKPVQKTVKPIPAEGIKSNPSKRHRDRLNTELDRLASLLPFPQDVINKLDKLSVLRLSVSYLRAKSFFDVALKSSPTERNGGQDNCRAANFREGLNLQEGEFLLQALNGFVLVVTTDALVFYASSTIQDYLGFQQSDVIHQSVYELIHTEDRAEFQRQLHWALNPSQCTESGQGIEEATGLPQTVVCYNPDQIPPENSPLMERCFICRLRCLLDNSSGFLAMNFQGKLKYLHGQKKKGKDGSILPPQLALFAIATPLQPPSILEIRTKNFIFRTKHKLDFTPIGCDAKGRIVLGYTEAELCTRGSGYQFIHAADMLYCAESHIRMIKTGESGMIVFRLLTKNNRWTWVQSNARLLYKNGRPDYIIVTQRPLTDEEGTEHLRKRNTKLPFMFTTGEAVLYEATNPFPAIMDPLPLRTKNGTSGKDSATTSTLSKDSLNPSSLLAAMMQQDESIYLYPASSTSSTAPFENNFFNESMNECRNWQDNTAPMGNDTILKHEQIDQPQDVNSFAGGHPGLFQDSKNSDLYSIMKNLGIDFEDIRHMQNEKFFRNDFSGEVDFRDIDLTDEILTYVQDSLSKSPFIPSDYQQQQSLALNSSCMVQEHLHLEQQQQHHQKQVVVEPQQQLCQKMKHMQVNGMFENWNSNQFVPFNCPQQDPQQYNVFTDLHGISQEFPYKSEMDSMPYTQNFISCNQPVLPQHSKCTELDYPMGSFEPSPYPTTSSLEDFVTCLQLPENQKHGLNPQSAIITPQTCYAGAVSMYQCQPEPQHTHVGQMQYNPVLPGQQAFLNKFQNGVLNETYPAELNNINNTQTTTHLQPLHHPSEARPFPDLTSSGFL
On the technique in general: Quantitative high-throughput screening tests each substance at several concentrations.

Assay [3] in a line: qHTS assay to identify small molecule that activate the aryl hydrocarbon receptor (AhR) signaling pathway - cell viability counter screen (AID 743086). Also: nearly all actives have a fitted effect of over 45% in size. Also: potency is read from the fitted curve at half-maximal effect. A digest of the protocol:
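HepG2-AhR-luc (HG2L7.5c1) cells, 4000/well, were preincubated 5 h at 37C, exposed to compound in qHTS format for 24 hr at 37C, then given CellTiter-Fluor for 30 min; viability was read as fluorescence in the reporter wells.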

The target in assay [4] is Peroxisome proliferator-activated receptor gamma (Homo sapiens) (UniProt P37231). Briefly: qHTS assay to identify small molecule agonists of the peroxisome proliferator-activated receptor gamma (PPARg) signaling pathway (AID 743094; active = well fitted activation curve with a large enough effect in the signal ratio in the repeat runs, not every such curve was filed as active; the % refers to the signal ratio). A digest of the protocol: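 Reporter activation was scored by fluorescence of cleaved LiveBLAzer B/G substrate (1 h, room temperature) in PPARg-bla HEK293H cells previously treated 17 h at 37C with DMSO-dissolved compounds.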
Chain of Peroxisome proliferator-activated receptor gamma (Homo sapiens) (P37231 whole entry, looked up): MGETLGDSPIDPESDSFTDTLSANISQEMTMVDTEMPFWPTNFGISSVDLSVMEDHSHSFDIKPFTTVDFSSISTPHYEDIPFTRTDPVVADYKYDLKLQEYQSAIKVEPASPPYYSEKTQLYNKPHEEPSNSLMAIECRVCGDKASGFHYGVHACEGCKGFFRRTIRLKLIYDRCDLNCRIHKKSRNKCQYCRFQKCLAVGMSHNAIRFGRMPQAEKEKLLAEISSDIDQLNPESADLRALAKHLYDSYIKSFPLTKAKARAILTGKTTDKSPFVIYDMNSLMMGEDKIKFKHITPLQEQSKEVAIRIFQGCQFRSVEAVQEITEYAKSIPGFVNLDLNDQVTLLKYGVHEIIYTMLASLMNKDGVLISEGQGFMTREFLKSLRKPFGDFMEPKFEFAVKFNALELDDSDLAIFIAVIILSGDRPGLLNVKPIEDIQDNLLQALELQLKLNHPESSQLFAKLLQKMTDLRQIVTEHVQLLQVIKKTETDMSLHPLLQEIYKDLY

Assay [5] has the same target. Description: qHTS assay to identify small molecule antagonists of the peroxisome proliferator-activated receptor gamma (PPARg) signaling pathway (AID 743191; calls by dose curve; also: nearly all actives have a fitted effect of over 30% in size; also: potency is read from the fitted curve at half-maximal effect). A digest of the protocol:
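GeneBLAzer PPARg UAS-bla HEK293H cells carrying a UAS-driven beta-lactamase reporter were plated at 3000 cells/well, preincubated 5 h at 37C, then given compound for 17 h at 37C; LiveBLAzer B/G FRET substrate was read after 1 h at room temperature.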

Assay [6] in a line: qHTS assay to identify small molecule antagonists of the peroxisome proliferator-activated receptor gamma (PPARg) signaling pathway - cell viability counter screen (AID 743194). Also: nearly all actives have a fitted effect of over 55% in size. Also: potency is read from the fitted curve at half-maximal effect. The conditions noted are these: Potency: co-treated with 50 nM rosiglitazone unless noted. The procedure, abridged: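 PPARg-UAS-bla HEK293H cells were plated, rested 5 h at 37 C, then treated with compounds plus rosiglitazone (50 nM final) for 17 h at 37 C; viability was then read by CellTiter-Glo luminescence after 30 min at room temperature.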

Assay [7] in a line: qHTS assay for small molecule agonists of the antioxidant response element (ARE) signaling pathway (AID 743202; active = well fitted activation curve with a large enough effect in the signal ratio in the repeat runs, not every such curve was filed as active; the % refers to the signal ratio; also: potency is read from the fitted curve at half-maximal effect). The procedure, abridged:
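Following a 16 h, 37 C exposure of reporter HepG2 cells (ARE-driven beta-lactamase, 2,000 cells/well) to compounds, FRET substrate was applied for 2 h at room temperature and fluorescence intensity recorded.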

Assay [8] in a line: qHTS assay for small molecule agonists of the antioxidant response element (ARE) signaling pathway - cell viability counter screen (AID 743203; calls by dose curve; also: nearly all actives have a fitted effect of over 55% in size; also: potency is read from the fitted curve at half-maximal effect). The procedure, abridged:
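Viability counter screen: stably transfected ARE-bla HepG2 line, 16 hrs compound exposure at 37C/5% CO2, ATP-based CellTiter-Glo luminescence measured in the reporter wells.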

Assay [9] in a line: qHTS assay for small molecule activators of the heat shock response signaling pathway - cell viability counter screen (AID 743209). Also: nearly all actives have a fitted effect of over 50% in size. Also: potency is read from the fitted curve at half-maximal effect. The procedure, abridged:
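Viability of HSE-bla HeLa cells is measured with CellTiter-Glo in the wells already used for the reporter read. Compound exposure lasts 5 h at 37 C, and luminescence is read after 30 min at room temperature.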

Assay [10] can be described thus: qHTS assay for small molecule activators of the heat shock response signaling pathway (AID 743210; active = well fitted activation curve with a large enough effect in the signal ratio in the repeat runs, with a control signal flat, not every such curve was filed as active; the % refers to the signal ratio; also: series mostly up to about 63 µM). The procedure, abridged: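 Heat shock element–beta-lactamase HeLa reporter cells; qHTS with compounds for 5 h at 37 C; detection by FRET substrate fluorescence after 2.5 h at RT.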

Several values for one entry are separate records, joined by “and”; a condition that tells them apart may be missing. Equal values may be shown once. Results filed as inconclusive are left out. Activity calls are given as the source filed them. Unless noted, calls follow the shape of the dose curve; as a rule, active = well fitted curve in the direction sought with a large enough effect in the repeat runs; inconclusive = weak or mixed curves; inactive = no such curve, though single readings can be large; an effect the other way counts as inactive or inconclusive.

Consider `Nc1nc(N)nc(Cl)n1`, for which the Potency result in assay [1], in assay [2], in [3], in assay [4], in assay [5] and in [6] was “inactive” in each case. Moreover, the Potency entry in assay [7], in assay [8], in assay [9] and in [10] was “inactive” throughout.

On to `O=P(Cl)(Cl)Cl`, for which the Potency result in [1], in assay [2], in assay [3], in assay [4], in assay [5] and in [6] was “inactive” each time. For the same compound, the Potency result in assay [8], in [9] and in assay [10] was “inactive” throughout.

`CCOP(=O)(Sc1ccccc1)Sc1ccccc1`: the Potency result in assay [1], in assay [2], in assay [3], in assay [4], in assay [6] and in assay [9] was “inactive” throughout. The Potency in assay [5] is 54.9 µM (active).

Consider `CC(Cc1ccc(O)cc1)NCC(O)c1cc(O)cc(O)c1` (configuration not stated), for which the Potency entry in assay [1], in assay [2], in assay [3], in [4], in assay [5] and in assay [6] was “inactive” each time. Also, the Potency result in [8], in [9] and in [10] was “inactive” in each case.

For the compound `c1cc[n+]2c(c1)-c1cccc[n+]1CC2`, the Potency entry in assay [1], in assay [2], in [3], in assay [4], in assay [5] and in assay [6] was “inactive” each time. Besides, the Potency entry in assay [8] and in assay [9] was “inactive” throughout. Besides, the Potency in assay [7] was 10.6 µM (active).

For the compound `Brc1ccc(Oc2ccc(Br)cc2Br)c(Br)c1`, the Potency result in [1], in assay [2], in [3], in [4], in [5] and in assay [6] was “inactive” in each case. For the same compound, in [10], the Potency entry was “inactive”.

Turning to `COc1nc(C)nc(NC(=O)NS(=O)(=O)c2ccccc2Cl)n1`, the Potency entry in assay [1], in assay [2], in assay [3], in assay [4], in assay [5] and in assay [6] was “inactive” in each case. Moreover, the Potency entry in [7], in assay [9] and in assay [10] was “inactive” throughout.

Regarding `CNC(=O)O/N=C(\C)C(C)S(C)(=O)=O` (configuration not stated), the Potency result in [1], in assay [2], in assay [3], in assay [4], in assay [5] and in assay [6] was “inactive” in each case. The Potency entry in [7], in [8], in [9] and in assay [10] was “inactive” throughout.

For the compound `[O]=[Cr][O][Cr]=[O]`, the Potency entry in [1], in assay [2], in assay [3], in assay [4], in assay [5] and in [6] was “inactive” each time. The Potency result in [7], in [8], in [9] and in assay [10] was “inactive” each time.

Take `CC(Cl)CCl` (configuration not stated): the Potency entry in assay [1], in assay [2], in assay [3], in assay [4], in assay [5] and in [6] was “inactive” throughout. The Potency result in assay [8], in assay [9] and in [10] was “inactive” throughout.

For `CC(C)NCC(O)c1ccccc1Cl` (configuration not stated), the Potency result in assay [1], in assay [2], in assay [3], in assay [4], in assay [5] and in [6] was “inactive” each time. Further, the Potency entry in [7], in [8], in assay [9] and in assay [10] was “inactive” each time.

For the compound `CCC(C)Br` (configuration not stated), the Potency entry in assay [1], in assay [2], in assay [3], in assay [4], in assay [5] and in [6] was “inactive” throughout. In addition, the Potency entry in assay [7], in assay [8] and in assay [10] was “inactive” throughout.

For the compound `CCC1(CC)C(=O)N=C(O)NC1=O`, the Potency result in [1], in assay [2], in assay [3], in assay [4], in [5] and in assay [6] was “inactive” each time. The Potency entry in assay [8], in assay [9] and in assay [10] was “inactive” throughout.

Turning to `Cc1c([N+](=O)[O-])cc2c(c1[N+](=O)[O-])C(C)(C)CC2(C)C`, the Potency result in [1], in [2], in assay [3], in [4], in [5] and in assay [6] was “inactive” each time. The Potency result in assay [9] and in [10] was “inactive” each time.

`COC(=O)C(C)N(C(=O)c1ccco1)c1c(C)cccc1C` (configuration not stated): the Potency result in assay [1], in assay [2], in assay [3], in assay [4], in assay [5] and in assay [6] was “inactive” throughout. In addition, the Potency entry in [8], in [9] and in [10] was “inactive” each time.

For `CC(Cc1ccc2c(c1)OCO2)NO` (configuration not stated), the Potency entry in assay [1], in assay [2], in [3], in assay [4], in [5] and in assay [6] was “inactive” each time. The Potency entry in assay [8], in assay [9] and in assay [10] was “inactive” each time.

`Clc1ccc(C(Cl)(Cl)Cl)cc1Cl`: the Potency result in assay [1], in [3], in assay [4], in assay [5], in assay [6] and in assay [9] was “inactive” each time. The Potency result in assay [10] was “inactive”. In addition, the Potency in assay [2] was 26.7 µM (active).

For `Cc1cccc(Cc2cnc[nH]2)c1C`, the Potency result in [1], in assay [3], in assay [4], in assay [5], in assay [6] and in assay [8] was “inactive” in each case. Further, the Potency entry in assay [9] is “inactive”. The Potency in assay [2] was 13.3 µM (active).

Consider `COc1cnc(OC)n2nc(NS(=O)(=O)c3c(OCC(F)F)cccc3C(F)(F)F)nc12`, for which the Potency result in [1], in [2], in assay [3], in assay [4], in assay [5] and in assay [6] was “inactive” in each case. Further, the Potency result in [7], in assay [8], in assay [9] and in [10] was “inactive” throughout.

Turning to `CC(C)N(C(=O)CCl)c1ccccc1`, the Potency in assay [1] is 24.3 µM (active); in assay [3] it was 38.6 µM (active) and 68.6 µM (active); in assay [5], 3.89 µM (active) and 3.47 µM (active); in [6], 49 µM (active) and 27.5 µM (active); in assay [8] it was 6.86 µM (active) and 3.86 µM (active); in assay [9], 12.3 µM (active) and 5.49 µM (active). The Potency result in assay [2] and in [4] was “inactive” in each case.

In the case of `CCCCN(CCCC)C(=S)[S-].CCCCN(CCCC)C(=S)[S-].[Ni+2]`, the Potency result in assay [1], in assay [2], in [3], in assay [4], in assay [5] and in assay [6] was “inactive” each time. Moreover, the Potency entry in [7], in assay [8], in [9] and in [10] was “inactive” in each case.
